{"source": "PubChem BioAssay AID686978", "about": "(National Center for Advancing Translational Sciences (NCATS), 2013)", "note": "Among all 420,000 compounds or so, about 64,000 (15%) were called active. Inconclusive results (about 27%) are left out. The call rests on the fitted dose curve; in most records, active means well fitted inhibition curve with a large enough effect; inconclusive means small, poorly fitted or top-dose-only effect; inactive means flat fitted curve, though single readings scatter. The list is a sample of the results. On the % scale 0 is the no-effect control and ±100 the full control effect; potency means the concentration at half of the fitted maximal effect."}
{"assay": "qHTS for Inhibitors of human tyrosyl-DNA phosphodiesterase 1 (TDP1): qHTS in cells in absence of CPT; further: nearly all actives have a fitted effect of over 55% in size", "conditions": "DT40 Tdp1-/- hTDP1 cells, no CPT, ATP luminescence, 48 h; activity change, negative = growth inhibition: at 46.2 µM (top of the series)", "outline": "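Readout: luminescence from CellTiter-Glo after 30 min in the dark at RT. Cells: DT40 Tdp1-/- with stable hTDP1, 400/well. Exposure: compounds alone, ≥48 hr, 37 °C.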"}
{"compound": "CC(=O)NCCc1ccc(S(=O)(=O)N(C)C2CCS(=O)(=O)C2)cc1", "note": "(stereo not given)", "activity change, negative = growth inhibition": "0.768% (inactive)"}
{"compound": "O=C(CSc1nn(-c2ccc(F)cc2)c(=S)s1)NC1CCS(=O)(=O)C1", "note": "(stereo not given)", "activity change, negative = growth inhibition": "-16.7% (inactive)"}
{"compound": "Cc1nc(-c2ccccc2)sc1-c1nnc(C2CC2)o1", "activity change, negative = growth inhibition": "-14.2% (inactive)"}
{"compound": "Cc1ccc(S(=O)(=O)N2C[C@@H]3CCCC[C@@H]3[C@@H](C)[C@H]2c2cn(Cc3ccccc3)c3ccc(F)cc23)cc1", "Potency": "6.51 µM (active)"}
{"compound": "O=C(NCC(F)(F)F)Nc1nnc(C(F)(F)F)s1", "activity change, negative = growth inhibition": "-29.8% (inactive)"}
{"compound": "COc1ccc(C(=O)NC2CC2)cc1OC1CCN(Cc2ccc(SC)cc2)CC1", "Potency": "inactive"}
{"compound": "Cc1ccc(N2C(=O)SC(N(CC(=O)O)c3ccc(C)cc3)C2=O)cc1", "note": "(stereo not given)", "activity change, negative = growth inhibition": "-0.545% (inactive)"}
{"compound": "CCCCCCNC(=O)O[C@H]1CN(C(=O)OC(C)C)N(C(=O)OC(C)C)[C@@H]2CN(S(=O)(=O)c3ccc(C)cc3)C[C@]12O", "Potency": "16.4 µM (active)"}
{"compound": "NS(=O)(=O)c1ccc(CCNC(=O)NC2CCCCC2)cc1", "activity change, negative = growth inhibition": "1.16% (inactive)"}
{"compound": "COCCNc1ccnc(-c2cccc(NS(C)(=O)=O)c2)n1", "activity change, negative = growth inhibition": "-7.98% (inactive)"}
{"compound": "C[C@H](CO)N1C[C@H](C)[C@@H](CN(C)C(=O)c2cccc(F)c2)Oc2cc(-c3cncnc3)ccc2S1(=O)=O", "activity change, negative = growth inhibition": "9.26% (inactive)"}
{"compound": "Cc1c(CCC(=O)N[C@@H](CC(C)C)C(=O)O)c(=O)oc2c(C)c3oc4c(c3cc12)CCCC4", "activity change, negative = growth inhibition": "-5.98% (inactive)"}
{"compound": "CCOC(=O)N1CCN(C(=O)C2CCN(S(C)(=O)=O)CC2)CC1", "activity change, negative = growth inhibition": "-4.04% (inactive)"}
{"compound": "O=C(Nc1nnc(-c2ccc(Cl)cc2)o1)c1ccccc1Br", "Potency": "18.4 µM (active)"}
{"compound": "CN(C)c1ccc(/C=N\\S(=O)(=O)c2ccccc2)cc1", "activity change, negative = growth inhibition": "-3.66% (inactive)"}
{"compound": "Cc1cc(C)cc(NC(=O)CN2C(=O)c3ccccc3C2=O)c1", "activity change, negative = growth inhibition": "-10.3% (inactive)"}
{"compound": "c1n[nH]c(NCc2ccc3c(c2)OCO3)n1", "activity change, negative = growth inhibition": "-9.16% (inactive)"}
{"compound": "COCCNc1ncnc2ccc(-c3ccccc3CN(C)C)cc12", "activity change, negative = growth inhibition": "-13.2% (inactive)"}
{"compound": "Cc1nn(CC(=O)N/N=C/c2ccc(F)cc2)c(C)c1[N+](=O)[O-]", "activity change, negative = growth inhibition": "4.7% (inactive)"}
{"compound": "CCOC(=O)N1CCN(S(=O)(=O)c2ccc(-n3cnnn3)cc2)CC1", "activity change, negative = growth inhibition": "-12.2% (inactive)"}
{"compound": "Cc1c(-c2cccc(NC(=O)C(C)(C)C)c2)nc2ncccn12", "activity change, negative = growth inhibition": "-3.43% (inactive)"}
{"compound": "Cc1nn(-c2ccccc2)c(Cl)c1/C=N/NC(=O)c1nn(C)cc1[N+](=O)[O-]", "activity change, negative = growth inhibition": "-28.7% (inactive)"}
{"compound": "COC(=O)C[C@@H]1C=C[C@@H](NS(=O)(=O)c2cccc(OC)c2)[C@@H](CO)O1", "activity change, negative = growth inhibition": "-2.53% (inactive)"}
{"compound": "C#CCOc1ccc(C2CC(=O)Nc3c2c(C)nn3-c2nc(C)cc(C)n2)cc1", "note": "(stereo not given)", "Potency": "20.6 µM (active)"}
{"compound": "Cc1cc(NC(=O)CN2C(=O)NC(C)(CCc3ccccc3)C2=O)no1", "note": "(stereo not given)", "activity change, negative = growth inhibition": "-5.45% (inactive)"}
{"compound": "Cc1ccccc1NC(=O)Cn1c(=O)n(CC2CCCO2)c(=O)c2ccccc21", "note": "(stereo not given)", "activity change, negative = growth inhibition": "-19.6% (inactive)"}
{"compound": "COc1cc(OC)c(NC(=O)c2c3c(nn2C)-c2ccccc2SC3)cc1Cl", "Potency": "16.4 µM (active)"}
{"compound": "Cc1nc2cc(NC(=O)[C@@H]3C[C@@H](Sc4ccccn4)CN3Cc3ccccc3C)ccc2s1", "activity change, negative = growth inhibition": "-13.5% (inactive)"}
{"compound": "COC(=O)c1c(C)cc(O)c(C)c1O", "activity change, negative = growth inhibition": "-27.8% (inactive)"}
{"compound": "O=C1c2ccccc2C(=O)c2c1cccc2N1CCN(Cc2ccccc2)CC1", "Potency": "18.4 µM (active)"}
